Hit rate of the full screen: of about 340,000 compounds, about 2,100 (0.62%) were called active.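 Rule for the calls: active = first-screen hits whose inhibition reached a set limit at any dose in the follow-up dose series; inconclusive = inhibition above the set first-screen limit but never retested; inactive = the rest.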 Not all results are given here. Results with a measured potency or affinity are listed apart.
What follows are compounds tested against Rac GTPase-activating protein 1 (Homo sapiens) (UniProt Q9H0H5) (assay: blockers of MgcRacGAP-driven Rac1 GTP hydrolysis – biochemical, ADP Hunter fluorescence, primary and confirmatory, confirmation (AID 624330;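 note: fluorescence reports GDP produced by GAP-driven GTP hydrolysis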)). Details: MgcRacGAP-stimulated Rac1 GTP hydrolysis, at 30 µM, hits give high values, GST-tagged Rac1 F28L mutant substrate.
Rac GTPase-activating protein 1 (Homo sapiens), sequence (Q9H0H5 whole entry, looked up): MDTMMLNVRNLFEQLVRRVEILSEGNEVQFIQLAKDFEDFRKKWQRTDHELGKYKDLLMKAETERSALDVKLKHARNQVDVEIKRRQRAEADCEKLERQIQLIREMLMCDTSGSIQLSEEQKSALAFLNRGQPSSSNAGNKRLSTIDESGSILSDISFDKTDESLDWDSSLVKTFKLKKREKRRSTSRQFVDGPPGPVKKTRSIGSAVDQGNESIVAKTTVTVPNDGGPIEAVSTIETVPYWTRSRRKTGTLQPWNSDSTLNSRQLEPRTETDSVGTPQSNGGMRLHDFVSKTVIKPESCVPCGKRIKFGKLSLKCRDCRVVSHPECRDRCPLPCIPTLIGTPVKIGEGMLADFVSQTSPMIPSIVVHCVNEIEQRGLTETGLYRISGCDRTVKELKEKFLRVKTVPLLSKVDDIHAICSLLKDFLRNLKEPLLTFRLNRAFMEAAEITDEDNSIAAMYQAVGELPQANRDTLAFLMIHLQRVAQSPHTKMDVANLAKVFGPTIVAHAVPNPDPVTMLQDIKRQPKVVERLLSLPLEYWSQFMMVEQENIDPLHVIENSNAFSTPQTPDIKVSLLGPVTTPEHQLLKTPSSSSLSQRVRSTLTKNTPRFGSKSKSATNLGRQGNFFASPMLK

inhibition, inactive:
O=C(c1ccc(S(=O)(=O)NCC2CCCO2)cc1)N1CCN(c2ccccc2F)CC1 (centres undefined) 5.89%
COc1ccc(N2CCN(C(=O)c3ccc(CS(=O)Cc4ccc(Cl)cc4)o3)CC2)cc1 (centres undefined) 14%
COc1ccc(S(=O)(=O)Cc2ccc(C(=O)N3CCN(c4ccc(Cl)cc4)CC3)o2)cc1 4.84%
C=CCN(Cc1ccc(Cl)s1)C(=O)c1cc(S(=O)(=O)N2CCOCC2)ccc1F 1.3%
COc1ccc(NC(=O)/C(=C\c2cc(OC)c(OC)cc2[N+](=O)[O-])NC(=O)c2ccccc2)cc1 9.89%
COc1cc(/C=C(/NC(=O)c2ccccc2)C(=O)Nc2ccccc2)c([N+](=O)[O-])cc1OC 4.35%
C=CCn1c(CNc2ccc(C)cc2)nnc1SCC(=O)N/N=C/c1ccc(O)cc1 30.4%
C=CCn1c(COc2ccccc2)nnc1SCC(=O)N/N=C/c1ccc(C)cc1 1.44%
C=CCn1c(COc2ccccc2)nnc1SCC(=O)N/N=C/c1cc(Cl)ccc1O 11%
C=CCn1c(CNc2ccccc2)nnc1SCC(=O)N/N=C/c1ccccc1O 3.95%
COc1c(N)c2c(c([N+](=O)[O-])c1OC)C(=O)OC2 -0.66%
C/C(=N\OCC(=O)Nn1c(=O)[nH]c2ccccc2c1=O)c1ccccc1 10.5%
Cc1cc(C)nc(NN=C(c2ccccc2)c2ccccc2)n1 7.14%
CC1=C(C(=O)Nc2ccccc2C(=O)NCCCOC(C)C)SCCO1 -0.28%
O=C(Nc1ccccc1)c1cccc(N2C(=O)C3C4C=CC(C4)C3C2=O)c1 (centres undefined) 8.69%
O=C(Nc1ccc(Br)cc1)c1cccc(N2C(=O)C3C4C=CC(C4)C3C2=O)c1 (centres undefined) 7.3%
CN1CCOCCOCCN(C)C1=O 8.52%
O=C(Cc1cccc2ccccc12)NC(=S)Nc1cccc(C(=O)O)c1 5.5%
O=C(N/N=C/c1ccc(O)cc1O)NC12CC3CC(CC(C3)C1)C2 15%
COc1cc(/C=N/NC(=O)NC23CC4CC(CC(C4)C2)C3)ccc1OCC(N)=O 7.72%
O=C(N/N=C/c1ccncc1)NC12CC3CC(CC(C3)C1)C2 10.9%
COc1ccc(C=NNC(=S)NC23CC4CC(CC(C4)C2)C3)cc1OC 7.09%
COc1ccc(/C=C2/S/C(=N/N=C3\CC4CCC3(C)C4(C)C)NC2=O)cc1 (centres undefined) 7.33%
COc1ccc(C=NNC(=O)NN=Cc2ccc(OC)c(OC)c2)cc1OC 3.42%
COc1ccc(/C=N/N=C2\CC3CCC2(C)C3(C)C)cc1O (centres undefined) 5.9%
COc1ccc(/C=N/NC(=O)C2C3CCCCC32)cc1OC (centres undefined) 10.4%
COc1ccc(C(=O)NCC(=O)N/N=C(\C)c2ccco2)cc1OC -0.25%
CCOC(=O)CNc1nc(Cl)nc(Nc2ccc(Cl)cc2)n1 -8.39%
CCCCn1nnc(N(C(=O)c2cccs2)C(=O)c2cccs2)n1 -4.48%
CC(C)CC(=O)NC(=S)Nc1ccc(N2CCOCC2)c(Cl)c1 2.66%
S=C(c1ccc(-c2ccc(Cl)cc2Cl)o1)N1CCCCC1 10.8%
O=C(COc1ccc(Cl)cc1)NNC(=O)c1ccncc1 8.55%
Cc1ccc(NC(=O)c2sccc2C)cc1S(=O)(=O)N(C)C 11.1%
COc1ccc2c(c1)C1NC(=S)N[C@@](C)(O2)C1C(=O)Nc1ccccc1 (some centres undefined) 9.66%
COc1nn(CC(=O)N2N=C(C(F)F)CC2(O)C(F)F)cc1[N+](=O)[O-] (centres undefined) 5.35%
CC(C)CN1CCC(=O)N([C@H](CN=[N+]=[N-])Cc2ccccc2)CC1 7.37%
O=C(NN=Cc1cc([N+](=O)[O-])ccc1O)c1cccc2ccccc12 4.07%
COc1ccc(/C=N/NC(=O)NC23CC4CC(CC(C4)C2)C3)c(OC)c1 0.89%
O=C(N/N=C/c1ccccc1O)NC12CC3CC(CC(C3)C1)C2 7.17%
COc1ccccc1N1CCN(C2CCCN(C(=O)c3ccsc3)C2)CC1 (centres undefined) 9.49%
Cc1nnc(SCC(=O)NNC(=O)COc2ccc(Cl)cc2)s1 3.46%
CCN(CC)c1ccc(C(=S)NCc2ccccc2)cc1 9.69%
CCN(CC)c1ccc(C(=C2C=CC(=[N+](CC)CC)C=C2)c2ccc(S(=O)(=O)O)cc2S(=O)(=O)[O-])cc1 25.4%
CCN(CC)c1ccc(C(=O)NNC(=O)CCNC(=O)c2ccccc2)cc1 7.48%
CCN(CC)c1ccc(C(=O)NN)cc1 10%
CC(C)(/C=N/NC(=O)CSCc1ccccc1Cl)CCC#N 4.57%
Cc1nc(NC(=O)C2CC2)sc1C(=O)Nc1ccccc1 12.6%
CCc1ccc(NS(=O)(=O)c2ccc3[nH]c(=O)[nH]c3c2)cc1 -4.35%
Cn1c(SCC(=O)NC2CCS(=O)(=O)C2)nnc1-c1ccco1 (centres undefined) -3.56%
O=C(CCNC(=O)c1ccccc1)NC1CCCc2ccccc21 (centres undefined) 6.57%
Cc1ccc(S(=O)(=O)NCCc2ccncc2)cc1[N+](=O)[O-] 2.26%
CCN(CC)S(=O)(=O)c1cccc(-c2n[nH]c(=S)n2/N=C/c2ccc(Br)cc2)c1 12.8%
CCN(CC)S(=O)(=O)c1cccc(-c2n[nH]c(=S)n2/N=C/c2ccc(OC)cc2)c1 8.14%
CC(=O)Nc1ccc(Oc2ccc(-c3noc(C)n3)cc2)cc1 10.9%
CC(NC(=O)Cc1cccc(C(F)(F)F)c1)c1ccc(F)cc1 (centres undefined) 0.98%
CCOC(=O)c1c(C)nsc1NCc1ccccc1 10.9%
CCOC(=O)c1c(C)nsc1NC(=O)C1CCCCC1 -1.81%
CCOC(=O)c1sc(NC(=O)CC)nc1C 7.69%
CCOC(=O)c1sc(NC(C)=O)nc1C 6.36%

Reference: PubChem BioAssay AID624330 (Southern Research Specialized Biocontainment Screening …, 2012)
